Screening results deposited in PubChem by several laboratories.
The list is not random: actives were taken first. Their share in the collection is about 3%.
TWEAK Fn14 block: TWEAK-Fn14 signaling inhibition. inhibition, % at 10 µM. actives 2% (n = 360,000). TWEAK-stimulated Fn14 reporter cells, luciferase luminescence, 8 h; in the data active = inhibition above about 50%
MITF act: activators of MITF-driven TRPM1 promoter activity in SK-MEL-5 cells; SK-MEL-5 TRPM1-promoter luciferase, 24 h; % of positive control, neutral wells = 0; activation, % at 12.5 µM; actives 0.75% (n = 300,000); AID 588334;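 active = mean activation of at least 80% with every replicate also reaching 80%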;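 note: 0% = neutral control wells and 100% = parthenolide positive control wells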
TRPM1 prom inh: reduces MITF-dependent TRPM1 promoter luciferase signal. actives 0.83% (n = 330,000). AID 488899. SK-MEL-5 TRPM1 promoter luciferase, 24 h. inhibition, % at 12.5 µM;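 active = mean inhibition across replicates of 60% or more, whatever share of single replicates reaches that level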
LGR2 inh: blocks bursicon-induced cAMP signaling via Drosophila LGR2; inhibition, % at 9.99 µM; HEK293 LGR2, CRE-luciferase, bursicon-stimulated, 4 h; actives 0.35% (n = 380,000);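 active = drop in luminescence signal, shown as inhibition above about 50% in the replicate tests, limit read from the data, passing the limit was not always enough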;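 note: agonist challenge used bursicon conditioned medium at about half maximal strength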
TROY NFkB inh: TROY signaling inhibition. Q293 LMP1-TROYcd NF-kB luciferase reporter, 4 h. inhibition, % at 10 µM. actives 0.98% (n = 360,000). AID 1347056;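 active = compounds whose plate-normalised and pattern-corrected inhibition of the luciferase reporter signal at the single screening dose is 50% or more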
LMP1 NFkB inh: Epstein-Barr LMP1 NF-kappaB reporter inhibition; LMP1-induced NF-kappaB luciferase reporter cells, luminescence; inhibition, % at 12.5 µM; actives 0.69% (n = 350,000); AID 504558; in the data active = inhibition above about 41%;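 note: 0% = neutral control wells and 100% = reference inhibitor control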
Starred values were filed as active, the others as inactive; nt = not tested or not shown.

SMILES	TWEAK Fn14 block	MITF act	TRPM1 prom inh	LGR2 inh	TROY NFkB inh	LMP1 NFkB inh
Cc1nnnn1/C(=C\c1ccccc1)C(=O)OCC(=O)NC(C)(C)C	50*	-3	4	21	21	4
CC(=O)Nc1ccc(NC(=O)C2CCC(N3C(=O)C4C5C=CC(C6CC56)C4C3=O)CC2)cc1 (stereo unspecified)	-29	-4	1	4	-7	4
C[C@@H]1CN([C@H](C)CO)C(=O)c2ccccc2-c2ccccc2CO[C@@H]1CN(C)S(=O)(=O)c1cccc(C#N)c1	nt	nt	nt	2	nt	nt
Cc1cc(C(=O)Nc2ccon2)c(C)o1	-3	17	-14	-4	-19	-5
C[C@@H](C(=O)N[C@@H](Cc1c[nH]c2ccccc12)C(=O)O)n1nnc2ccccc2c1=O	72*	5	-4	-11	-6	0
Cc1cc(Cl)ccc1N(CC(=O)N=Nc1c(O)[nH]c2ccccc12)S(C)(=O)=O	2	-10	10	nt	-11	5
COc1cc(OC)c(NC(=O)c2cc3ccccc3cc2O)cc1Cl	94*	-1	3	23	57*	-36
COc1ccc(N=C2S/C(=C\c3ccc(N4CCOCC4)o3)C(=O)N2CCc2c[nH]c3ccccc23)cc1	97*	-55	58	nt	16	16
C[C@H](CO)N1C[C@H](C)[C@@H](CN(C)S(=O)(=O)c2ccccc2)OCCCC[C@H](C)Oc2ccc(NS(=O)(=O)c3ccc(Cl)cc3)cc2C1=O	nt	nt	nt	9	nt	nt
Cc1ccc(C(=O)Nc2ccccc2C(=O)O)cc1S(=O)(=O)Nc1ccc(Br)cc1	6	nt	12	7	51*	-1
Cc1nc(-c2ccc(NC(=O)c3ccccc3)cc2)cs1	68*	13	-14	23	19	-7
O=C(O)c1cc(N/N=C/c2ccc3c(c2)OCO3)ccc1Cl	20	-36	39	nt	-60	-4
CCN1CCN(Cc2ccc(NC(=O)c3ccc(C)c(NC(=O)c4ccno4)c3)cc2C(F)(F)F)CC1	-53	4	-6	4	4	47*
COc1ccc2c(c1)c(CC(=O)OCC(N)=O)c(C)n2C(=O)c1ccc(Cl)cc1	25	14	-13	5	54*	1
COCC(=O)N1C[C@H](C)[C@H](OC)CN(C)C(=O)c2cc(NC(=O)NC(C)C)ccc2OC[C@@H]1C	nt	nt	nt	8	nt	nt
COC(=O)C[C@H]1C[C@H]2c3cc(NS(=O)(=O)c4cccc(OC)c4)ccc3O[C@H]2[C@H](CO)O1	nt	nt	nt	19	nt	nt
O=C(NCc1ccc2c(c1)OCO2)c1ccc2c(c1)OCCO2	-27	14	-13	nt	-44	-17
Cc1ccc(NC(=O)Nc2ccc(F)cc2)nc1	0	82*	-82	nt	-53	-29
CNC(=O)C[C@@H]1CC[C@@H]2[C@H](COc3ccc(NC(=O)NCc4ccccc4)cc3C(=O)N2C)O1	nt	nt	nt	21	nt	nt
O=C(C[C@H]1CC[C@@H]2[C@H](COC[C@H](O)CN2Cc2ccc(Cl)cc2)O1)NCc1cccc(F)c1	nt	nt	nt	5	nt	nt
S=C(NCCC(c1ccccc1)c1ccccc1)Nc1ccc(Cl)cc1	62*	1	5	-7	45	1
CN(C)C(=O)C#Cc1ccccc1	-6	nt	-3	-16	-21	-9
COc1ccc(CN(C)C(=O)c2ccc(OCC(=O)Nc3cccc(C(F)(F)F)c3)c(OC)c2)cc1	52*	nt	nt	21	30	9
CCCCCn1ccc(=N)cc1	20	-20	20	nt	20	13
CN(C)c1ccc(/C=N/N=C/c2ccccc2O)cc1	59*	1	1	56*	48	-40
COc1ccc(/C=N/NC(=O)c2cccnc2)cc1COc1ccc([N+](=O)[O-])c(C)c1	23	nt	8	nt	55*	-5
O=C(COC(=O)/C(=C/c1cccs1)c1cccs1)NC(c1ccccc1)c1ccccc1	31	-71	71*	40	11	-3
Cc1ccc(S(=O)(=O)N2[C@@H](c3ccc(Br)cc3)C(C(=O)O)=CC[C@H]2c2ccc(C(C)C)cc2)cc1	21	0	2	-4	70*	3
CC(=O)c1ccc(OCc2cc(C(=O)NC3CCCCC3)no2)cc1	-5	103*	-95	-46	-37	-24
